Compounds with a hit are over-represented: about 6.6% of the library has one in this group of screens.
HT1080 IDH1KD tx – toxicity to HT-1080 IDH1 knockdown cells (counter line) | HT-1080 IDH1 knockdown viability, ATP luminescence, 48 h | Potency, µM (series often up to 46.1 µM), for inactives: at the highest dose activity, negative = toxicity, usual class: cytotoxic | 360,000 tested, 2% active;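 further: 0% = DMSO wells and -100% = cell-free medium wells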
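Knockdown cells (IDH1KD HT-1080) received compounds 2 h after plating at 750 cells/well and were kept 48 h at 37 °C in 5% FBS RPMI. A CellTiter-Glo luminescence read gave % activity for curve fitting.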
TGFb inhibitor – TGF-b pathway inhibition; Potency, µM (titrated, usually from 46.1 µM), inactives show at the top dose activity, negative = inhibition, hits mostly inhibitors; AID 588855; 410,000 tested, 1.2% active; HepG2 CAGA-GFP TGF-b/SMAD3 reporter, GFP fluorescence, 18 h; TGF-beta stimulated, 500 pg/mL final; further: on the % scale 0 is the no-effect control and ±100 the full control effect; nearly all actives have a fitted effect of over 65% in size
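HEPG2 CAGA-GFP reporter cells (1000/well, DMEM with 1% FBS) received compounds, then recombinant TGF-beta at 500 pg/mL final for 18 hours at 37 degrees C. Per-cell GFP summed per well was normalised to unstimulated and stimulated DMSO controls before curve fitting.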
HT1080-NT tox – kills 2HG-producing HT-1080-NT fibrosarcoma cells | HT-1080-NT fibrosarcoma viability, CellTiter-Glo ATP luminescence, 48 h | Potency, µM (doses to about 46.1 µM), for the others: top-dose activity, negative = less viability, most hits filed as cytotoxic | 360,000 tested, 1.6% active | AID 686970;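 further: NT is the 2HG producing partner of a matched IDH1 knockdown line; 0% = DMSO-treated cells and -100% = media-only wells without cells; nearly all actives have a fitted effect of over 55% in size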
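Fibrosarcoma NT cells, 750 per well in 5% FBS RPMI, were exposed to compound for 48 hours. Viability: CellTiter-Glo luminescence.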
HepG2 viability – kills HepG2 cells in TGF-b inhibitor counter-screen; 410,000 tested, 0.76% active; HepG2 CAGA-GFP viability, ATP luminescence, 18 h; AID 588856; Potency, µM (highest dose often 46.1 µM), for inactives: at the top dose activity change, negative = cytotoxicity, usual class: cytotoxic
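CellTiter-Glo luminescence gave cytotoxicity after 18 hours at 37 degrees C. The cells were HepG2 CAGA-GFP in 1% FBS DMEM, stimulated with 500 pg/mL TGF-beta after compound addition. %Activity was normalised to no-cell wells (complete cell-killing) and DMSO (no toxicity), and curves were fitted and classified.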
KB-V1 MDR tox – KB-V1 MDR subline cytotoxicity. Potency, µM (top dose mostly 46.1 µM), most hits filed as cytotoxic. AID 1347076. KB-V1 MDR cells viability, CellTiter-Glo, 72 h. 400,000 tested, 3.4% active; further: on the % scale 0 is the no-effect control and ±100 the full control effect; nearly all actives have a fitted effect of over 60% in size
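Readout: CellTiter-Glo luminescence, 10 min after addition. Cells: KB-V1 MDR subline, 72 h at 37 degrees C with compound. Analysis: corrected, normalized data fitted to concentration-effect curves.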
KB-3-1 tox – kills parental KB-3-1 adenocarcinoma cells; Potency, µM (highest dose often 46.1 µM), hits mostly cytotoxic; 400,000 tested, 1.4% active; KB-3-1 viability, CellTiter-Glo ATP luminescence, 72 h; AID 1347075; further: on the % scale 0 is the no-effect control and ±100 the full control effect; nearly all actives have a fitted effect of over 60% in size
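Cytotoxicity in the drug-sensitive parental line KB-3-1 was scored as loss of CellTiter-Glo luminescence following 72 h incubation with compound. Values come from curve fitting of normalized concentration-response data.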
An asterisk follows results filed as active. The call rests on the fitted dose curve; in most records, active means well fitted curve in the direction sought with a large enough effect; inconclusive means small, poorly fitted or top-dose-only effect, or another doubt; inactive means no such curve, though single readings can be large; an effect the other way counts as inactive or inconclusive. Potency means the concentration at half of the fitted maximal effect.

CC1CCN(S(=O)(=O)CCNC(=O)c2ccccc2)CC1 was read as HT1080 IDH1KD tx 15.2%, TGFb inhibitor 5.6%, HT1080-NT tox 15.3%, HepG2 viability 1.1%, KB-V1 MDR tox 13µM* and KB-3-1 tox inactive.
Screening Cn1c(N)c(C(=O)COC(=O)c2ccc([N+](=O)[O-])o2)c(=O)n(C)c1=O returned HT1080 IDH1KD tx -29.3%, TGFb inhibitor 12.6µM*, HT1080-NT tox inconclusive, HepG2 viability -42.9%, KB-V1 MDR tox inactive and KB-3-1 tox inconclusive.
For COc1ccc(CNC(=O)CCS(=O)(=O)c2cc(Br)cc3c2N(C(=O)C2CC2)CC3)cc1 the results were TGFb inhibitor -10.8%, HepG2 viability -3.6%, KB-V1 MDR tox inactive and KB-3-1 tox inactive.
`Cc1cccc(NC(=O)c2cc(-c3cccnc3)nc3c(C)cccc23)n1` gave HT1080 IDH1KD tx inconclusive, TGFb inhibitor inconclusive, HT1080-NT tox inconclusive, HepG2 viability -38.8%, KB-V1 MDR tox inconclusive and KB-3-1 tox inactive.
For O=C(CCl)Nc1c(C(=O)Nc2ccc3c(c2)OCCO3)oc2ccccc12 the results were HT1080 IDH1KD tx inconclusive, TGFb inhibitor inconclusive, HT1080-NT tox inconclusive, HepG2 viability 15.8µM*, KB-V1 MDR tox inconclusive and KB-3-1 tox inconclusive.
For Cc1cccn2cc(-c3ccc(S(=O)(=O)N4CCCCC4)cc3)nc12 the results were HT1080 IDH1KD tx -17.0%, TGFb inhibitor 6.4%, HT1080-NT tox -21.4%, HepG2 viability -14.8%, KB-V1 MDR tox inactive and KB-3-1 tox inactive.
`COc1ccc(OC)c(NC(=O)C2Cc3ccccc3CN2S(=O)(=O)c2ccc(F)cc2)c1` (centres undefined) gave HepG2 viability -6.2%.
For Cc1cc(C)c(S(=O)(=O)n2ccc3ccccc32)c(C)c1 the results were HT1080 IDH1KD tx 2.9%, TGFb inhibitor -23.2%, HT1080-NT tox 4.7%, HepG2 viability -18.5%, KB-V1 MDR tox inconclusive and KB-3-1 tox 23.1µM*.
`CC(C)(C)OC(=O)N1CCC(c2c(C(=O)NCc3cccs3)cnn2-c2cccc(F)c2)CC1` gave TGFb inhibitor -11.9% and HepG2 viability -13.7%.
Screening COc1ccc(-c2nc(N)ncc2Oc2ccccc2Br)c(O)c1 returned HT1080 IDH1KD tx -11.6%, TGFb inhibitor 2.6%, HT1080-NT tox -1.7%, HepG2 viability 0.2%, KB-V1 MDR tox inactive and KB-3-1 tox inactive.
Screening CC1=C(c2ccc(C(C)C)cc2)S(=O)(=O)N=C1N1CCC(C(=O)NCc2ccccc2)CC1 returned TGFb inhibitor inconclusive, HepG2 viability -37.7%, KB-V1 MDR tox inconclusive and KB-3-1 tox inactive.
Cc1cccc(COCC(Cc2ccccc2)N2CCN(C(=O)c3cccc(C)c3)CCC2=O)c1 (centres undefined) was read as HT1080 IDH1KD tx -7.7%, TGFb inhibitor inconclusive, HT1080-NT tox -6.4%, HepG2 viability -29.7%, KB-V1 MDR tox inactive and KB-3-1 tox inactive.
Screening OC(c1ccccc1)(c1ccccc1)C1CCN(CCCOc2ccc(F)cc2)CC1 returned HT1080 IDH1KD tx 23.1µM*, HT1080-NT tox 20.6µM*, KB-V1 MDR tox inconclusive and KB-3-1 tox inactive.
Cc1ccc(C(=O)NCCc2ccc(Cl)cc2)cc1-n1c(C)nc2cccnc21 was read as TGFb inhibitor -9.0%, HepG2 viability -29.3%, KB-V1 MDR tox inactive and KB-3-1 tox inactive.
`O=C(Nc1ccc(F)cc1)c1oc2ccccc2c1NC(=O)C1CCCC1` gave HT1080 IDH1KD tx inconclusive, TGFb inhibitor -2.5%, HT1080-NT tox 23.8%, HepG2 viability -0.6%, KB-V1 MDR tox 13µM* and KB-3-1 tox inactive.
For Cc1ccc(C(C)C)c(OCC(O)CN2CCN(c3ccccc3F)CC2)c1 (centres undefined) the results were TGFb inhibitor 15.8µM* and HepG2 viability -54.3%.
`CCc1c(C)sc(NC(=O)C2CC2c2ccccc2)c1C(N)=O` (centres undefined) gave HT1080 IDH1KD tx -28.0%, TGFb inhibitor 0.0%, HT1080-NT tox -22.0%, HepG2 viability -21.5%, KB-V1 MDR tox 6.51µM* and KB-3-1 tox inactive.
For CCc1cccc2sc(N3CCN(C(=O)c4ccc([N+](=O)[O-])o4)CC3)nc12 the results were HT1080 IDH1KD tx inconclusive, TGFb inhibitor 17.8µM*, HT1080-NT tox -24.6%, HepG2 viability -96.3%, KB-V1 MDR tox inconclusive and KB-3-1 tox inconclusive.
For O=C(NC1CCCCC1)C(c1ccncc1)N(Cc1ccc(F)cc1)C(=O)c1ccccn1 (centres undefined) the results were HT1080 IDH1KD tx -9.6%, TGFb inhibitor 11.5%, HT1080-NT tox -0.4%, HepG2 viability 5.3%, KB-V1 MDR tox inconclusive and KB-3-1 tox inactive.
`O=C1c2[nH]nc(-c3ccccc3O)c2C(c2cccc(OCc3ccccc3)c2)N1CCCO` (centres undefined) gave TGFb inhibitor 10µM*, HepG2 viability -101.6%, KB-V1 MDR tox inactive and KB-3-1 tox inactive.
For NC(=O)CSc1nc2c(oc3ccccc32)c(=O)n1-c1ccccc1F the results were TGFb inhibitor -0.9%, HepG2 viability 4.1%, KB-V1 MDR tox inactive and KB-3-1 tox inactive.
`COc1ccc(Cl)cc1NC(=O)CCCS(=O)(=O)c1nc(-c2ccc(OC)c(OC)c2)cc(C(F)(F)F)n1` gave TGFb inhibitor 2.82µM* and HepG2 viability 14.1µM*.
CCN(CC)S(=O)(=O)c1ccc2c(c1)C(=NO)c1cc(S(=O)(=O)N(CC)CC)ccc1-2 was read as HT1080 IDH1KD tx 7.31µM*, TGFb inhibitor inconclusive, HT1080-NT tox 18.4µM*, HepG2 viability -54.7%, KB-V1 MDR tox 11.6µM* and KB-3-1 tox 6.51µM*.
`CC(=O)Nc1ccc(S(=O)(=O)NCCC(=O)Nc2ccc(C)c(Cl)c2)cc1` gave HT1080 IDH1KD tx 4.3%, TGFb inhibitor -13.9%, HT1080-NT tox 9.0%, HepG2 viability 27.2%, KB-V1 MDR tox inactive and KB-3-1 tox inactive.
Screening OC(Cc1ccccc1Br)c1ncc(-c2cccc(C(F)(F)F)c2)[nH]1 (centres undefined) returned HT1080 IDH1KD tx 16.4µM*, TGFb inhibitor inconclusive, HT1080-NT tox inconclusive, HepG2 viability -57.8%, KB-V1 MDR tox inconclusive and KB-3-1 tox inactive.
